# Results filed as inconclusive are left out. Where a call stands in place of a potency, no number is given. Calls of active or inactive are those of the source. Calls come from the whole dose curve; as a rule, active = well fitted inhibition curve with a large enough effect; inconclusive = small, poorly fitted or top-dose-only effect; inactive = flat fitted curve, though single readings scatter.
# Legend:
# Experiment in all cases: qHTS profiling for inhibitors of Plasmodium falciparum proliferation (AID 504749); note: nearly all actives have a fitted effect of over 60% in size
# Conditions in all cases: P. falciparum in erythrocytes, SYBR Green DNA, 72 h; series mostly up to 28.7 µM
# C2A = system: C2A
# How it was run: (§1)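 Fluorescence of SYBR Green-bound parasite DNA, read at 485/535 nm, served as the growth measure. Infected erythrocytes were cultured with compound 72 h; artemisinin (0.29 uM) and DMSO wells defined the normalization range.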
# CP185 = system: CP185
# How it was run: as §1
# CP215 = system: CP215
# How it was run: as §1
# CP217 = system: CP217
# How it was run: as §1
# CP237 = system: CP237
# How it was run: as §1
# CP238 = system: CP238
# How it was run: as §1
# CP268 = system: CP268
# How it was run: as §1
# CP269 = system: CP269
# How it was run: as §1
# CP286 = system: CP286
# How it was run: as §1
# CP305 = system: CP305
# How it was run: as §1
# ECU = system: ECU
# How it was run: as §1
# FAB9 = system: FAB9
# How it was run: as §1
# GB4 = system: GB4
# How it was run: as §1
# HB3 = system: HB3
# How it was run: as §1
# P93_24 = system: P93_24
# How it was run: as §1
# P94_40 = system: P94_40
# How it was run: as §1
# PAD = system: PAD
# How it was run: as §1
# PC26 = system: PC26
# How it was run: as §1
# PC49 = system: PC49
# How it was run: as §1
# SC27B = system: SC27B
# How it was run: as §1
# Potency is the fitted concentration of half-maximal effect.
Structure (SMILES),Potency (C2A),Potency (CP185),Potency (CP215),Potency (CP217),Potency (CP237),Potency (CP238),Potency (CP268),Potency (CP269),Potency (CP286),Potency (CP305),Potency (ECU),Potency (FAB9),Potency (GB4),Potency (HB3),Potency (P93_24),Potency (P94_40),Potency (PAD),Potency (PC26),Potency (PC49),Potency (SC27B)
[Hg+][c]1ccccc1,inactive,inactive,10.7 µM (active),inactive,inactive,inactive,9.53 µM (active),15.1 µM (active),inactive,10.7 µM (active),inactive,7.08 µM (active),9.53 µM (active),inactive,inactive,inactive,inactive,12 µM (active),3.55 µM (active),inactive
C[C@]12CC[C@H](OS(=O)(=O)O)CC1=CCC1C2CC[C@]2(C)C(=O)CC[C@@H]12 (stereo not given in full),inactive,inactive,inactive,inactive,inactive,inactive,inactive,inactive,inactive,inactive,inactive,inactive,inactive,inactive,inactive,inactive,inactive,inactive,inactive,inactive
